Source: PubChem BioAssay AID493206 (National Center for Advancing Translational Sciences (NCATS), 2011)
Several values for one entry are separate records, joined by “and”; a condition that tells them apart may be missing. Equal values may be shown once. Records with an inconclusive call do not appear. Activity calls are given as the source filed them. Calls come from the whole dose curve; as a rule, active = well fitted inhibition curve with a large enough effect; inconclusive = small, poorly fitted or top-dose-only effect; inactive = flat fitted curve, though single readings scatter.

The compounds below were run against Dual specificity tyrosine-phosphorylation-regulated kinase 1A (Homo sapiens) (UniProt Q13627) (assay: Assay for Inhibitors of Dual-Specificity Tyrosine-(Y)-Phosphorylation Regulated Kinase 1A (Kinase-Glo assay): round 2 SAR). Settings: recombinant DYRK1A, Kinase-Glo ATP depletion luminescence; series mostly up to 76.9 µM.
From the text: NIH Molecular Libraries Probe Production Centers Network [MLPCN] NIH Chemical Genomics Center [NCGC] MLPCN Grant: 1R03MH084827-01 PI Name: Tom Misteli NCGC Assay Overview: The CMGC group of protein kinases which includes CDK-like kinases (Clk) and Dyks are essential kinases found in all eukaryotes. Clks have been implicated to play a role in the regulation of alternative splicing; while Dyrks, in particular over expression of Dyrk1A, has been linked to diseases as Down syndrome (DS; OMIM 190685) and Alzheimer disease (AD; OMIM 104300). Among the members of the CMGC group, the Clks and the Dyrks are very closely related therefore to determine validity and selectivity of an active compound observed in the CLK4 qHTS screen (AID:1770), a bioluminescent counter-screen against Dyrk1A was developed. In addition, potent and selective compounds against Dyrk1A were identified to further assess the role of this enzyme in DS and AD. Dyrk1A (Invitrogen, cat # PV3785) was assayed using ATP and DYRKtide (AnaSpec, cat# 62698) as substrates. Promega Kinase-Glo (cat# V6712) technology was used to detect the residual ATP following kinetic reaction. The Kinase-Glo Plus contains Ultra-Glo [5] luciferase and D-luciferin which generates a bioluminescence signal from the remaining ATP. No enzyme and harmine (Sigma, cat # 286044-1G), a compound shown to inhibit Dyrks were used as a positive control; while DMSO treatment was used as a negative control.
NCGC Assay Protocol Summary: Two uL/well of substrate solution (8uM Dyrktide, 2uM ATP, 25mM Tris-HCl pH 7.5, 10mM MgCl2 , 0.5mM EGTA, 5mM cystein, 0.01% Triton X-100 final concentration) was dispensed into 1536-well assay plates (Greiner, solid white, medium-binding plates) with Aurora Discovery BioRAPTR Flying Reagent Dispenser (FRD, Beckton-Dickenson). Compound solution (23 nL) was transferred to the assay plate using Kalypsys pin tool equipped with a 1536-pin tool. One uL/well enzyme solution (5nM Dyrk1A, 25mM Tris-HCl pH7.5, 10mM MgCl2, 0.5mM EGTA, 5mM cystein, 0.01% Triton X-100 final concentration) was then added using FRD yielding a total kinase reaction volume of 3uL/well. After 2 hours of room temperature incubation, 3uL Kinase-Glo detection reagent was added for a final assay volume of 6uL/well. The plates were spun for 30 seconds (1000 rpm) and incubated at ambient temperature for 2 minutes followed by a luminescence read using Perkin Elmer ViewLux plate reader at 3 seconds exposure time and 2x binning.
With `OCc1ccc(-c2ccc3ncnc(N4CCOCC4)c3c2)o1` the Potency was 16.4 µM (active). In the case of `c1nc(NCC2CCCCC2)c2cc(-c3ccc4c(c3)OCO4)ccc2n1`, the Potency is reported as 0.26 µM (active). For `c1cncc(CNc2ncnc3ccc(-c4ccoc4)cc23)c1`, the Potency was 9.23 µM (active). `CN1CCN(c2ncc3nc(-c4cn(C)c5ccccc45)c(=O)n(Cc4cccs4)c3n2)CC1` was tested, and the Potency was “inactive”. With `c1nc(N2CCNCC2)c2cc(-c3ccc4c(c3)OCO4)ccc2n1` the Potency was 5.19 µM (active). In the case of `Cc1ccsc1CN(C)c1ncnc2ccc(-c3ccc(COC(=O)N(C)C)o3)cc12`, the Potency is reported as 9.23 µM (active). In the case of `O=C(O)c1ccc(-c2ccc3ncnc(N4CCOCC4)c3c2)o1`, the Potency is reported as 26 µM (active). In the case of `Clc1cccc(-c2ccc3ncnc(NCc4cccnc4)c3c2)c1`, the Potency is reported as 18.4 µM (active). For `C[C@@H](O)c1ccc(-c2ccc3ncnc(NCc4cccs4)c3c2)o1`, the Potency was 23.2 µM (active). In the case of `Cc1csc(CNc2ncnc3ccc(-c4ccc(C(=O)O)o4)cc23)n1`, the Potency is reported as 14.6 µM (active). For `CC(O)c1ccc(-c2ccc3ncnc(N4CCOCC4)c3c2)o1` (centres undefined), the Potency was 23.2 µM (active). In the case of `Cc1csc(CNc2ncnc3cc(-c4ccc5c(c4)OCO5)ccc23)n1`, the Potency is reported as 29.2 µM (active). With `COc1cccc(-c2ccc3ncnc(NCc4cc(C)cs4)c3c2)c1` the Potency was 5.82 µM (active). In the case of `CN(C)CCCNc1ncnc2ccc(-c3ccc4c(c3)OCO4)cc12`, the Potency is reported as 8.23 µM (active). For `CCNC(=O)c1ccc(-c2ccc3ncnc(NCc4ccc(C)o4)c3c2)o1`, the Potency was 9.23 µM (active). For `c1csc(CNc2ncnc3cc(-c4ccc5c(c4)OCO5)ccc23)c1`, the Potency was 26 µM (active). With `Cc1csc(CNc2ncnc3ccc(-c4cccnc4)cc23)c1` the Potency was 23.2 µM (active). With `Cc1ccc(CN(C)c2ncnc3ccc(-c4ccc(C(=O)O)o4)cc23)o1` the Potency was 16.4 µM (active). In the case of `CCCNc1ncnc2ccc(-c3ccc4c(c3)OCO4)cc12`, the Potency is reported as 0.184 µM (active). In the case of `O=C(O)c1ccc(-c2ccc3ncnc(NCC4CCCO4)c3c2)o1` (centres undefined), the Potency is reported as 23.2 µM (active). For `CC(O)c1ccc(-c2ccc3ncnc(NCCc4cnc[nH]4)c3c2)o1` (centres undefined), the Potency was 23.2 µM (active). `c1nc(N2CCOCC2)c2cc(-c3ccc4c(c3)OCO4)ccc2n1` was tested, and the Potency was 1.46 µM (active). For `Cc1nc(C(C)N(C)c2ncnc3ccc(-c4ccc5c(c4)OCO5)cc23)cs1` (centres undefined), the Potency was 29.2 µM (active). In the case of `Cn1cncc1CNc1ncnc2ccc(-c3ccc4c(c3)OCO4)cc12`, the Potency is reported as 0.463 µM (active). With `COc1cccc(Nc2ncc3ncc(=O)n(C)c3n2)c1` the Potency was 11.6 µM (active). `c1coc(CNc2ncnc3ccc(-c4ccc5c(c4)OCO5)cc23)c1` was tested, and the Potency was 0.207 µM (active). With `Cc1csc(CNc2ncnc3ccc(-c4ccc5c(c4)OCCO5)cc23)c1` the Potency was 1.64 µM (active). `c1nc(NCc2ccc3c(c2)OCO3)c2cc(-c3ccc4c(c3)OCCO4)ccc2n1` was tested, and the Potency was 4.12 µM (active). With `Cc1csc(CNc2ncnc3ccc(-c4ccc5c(c4)OCO5)cc23)n1` the Potency was 0.207 µM (active). `Cc1cccc(-c2ccc3ncnc(NCc4cccc(F)c4)c3c2)c1` was tested, and the Potency was 13 µM (active). In the case of `Cn1ccc2cc(-c3ccc4ncnc(NCc5cccc(F)c5)c4c3)ccc21`, the Potency is reported as “inactive”. In the case of `Clc1ccccc1-c1ccc2ncnc(NCc3cccs3)c2c1`, the Potency is reported as 6.54 µM (active). In the case of `CCNC(=O)c1ccc(-c2ccc3ncnc(NCc4nccs4)c3c2)o1`, the Potency is reported as 10.4 µM (active). For `Cc1ccc(CNc2ncnc3ccc(-c4ccc([C@@H](C)O)o4)cc23)o1`, the Potency was 26 µM (active) and 16.4 µM (active) and 23.2 µM (active). `CN(CC1CCCCO1)c1ncnc2ccc(-c3ccc4c(c3)OCO4)cc12` (centres undefined) was tested, and the Potency was 0.292 µM (active). With `Cc1csc(CNc2ncnc3ccc(-c4ccoc4)cc23)c1` the Potency was 3.68 µM (active). With `Cc1cccc(CNc2ncnc3ccc(-c4ccc5c(c4)OCCO5)cc23)c1` the Potency was 3.68 µM (active). For `CCNC(=O)c1ccc(-c2ccc3ncnc(NCCc4cnc[nH]4)c3c2)o1`, the Potency was 11.6 µM (active). With `Fc1cccc(CNc2ncnc3ccc(-c4ccoc4)cc23)c1` the Potency was 0.823 µM (active).
